{"source": "PubChem BioAssay AID602261", "about": "(Sanford-Burnham Center for Chemical Genomics, 2012)", "note": "“And” between values parts separate entries of the source, which are not always exact repeats. Identical values can stand only once. The campaign covered roughly 360,000 compounds. About 2,400 (0.67%) were called active. What follows is part of a selection rich in actives, with near analogues and random picks from the rest. Unmarked numbers belong to inactive results.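 Rule for the calls: active = compounds whose normalised, plate-corrected inhibition of enzyme fluorescence in the single-dose primary screen is 50% or more; inactive = the rest.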"}
{"molecular_target": "Fatty acid synthase (Homo sapiens) (UniProt P49327)", "sequence (P49327 whole entry, looked up, the tested form may be a part)": "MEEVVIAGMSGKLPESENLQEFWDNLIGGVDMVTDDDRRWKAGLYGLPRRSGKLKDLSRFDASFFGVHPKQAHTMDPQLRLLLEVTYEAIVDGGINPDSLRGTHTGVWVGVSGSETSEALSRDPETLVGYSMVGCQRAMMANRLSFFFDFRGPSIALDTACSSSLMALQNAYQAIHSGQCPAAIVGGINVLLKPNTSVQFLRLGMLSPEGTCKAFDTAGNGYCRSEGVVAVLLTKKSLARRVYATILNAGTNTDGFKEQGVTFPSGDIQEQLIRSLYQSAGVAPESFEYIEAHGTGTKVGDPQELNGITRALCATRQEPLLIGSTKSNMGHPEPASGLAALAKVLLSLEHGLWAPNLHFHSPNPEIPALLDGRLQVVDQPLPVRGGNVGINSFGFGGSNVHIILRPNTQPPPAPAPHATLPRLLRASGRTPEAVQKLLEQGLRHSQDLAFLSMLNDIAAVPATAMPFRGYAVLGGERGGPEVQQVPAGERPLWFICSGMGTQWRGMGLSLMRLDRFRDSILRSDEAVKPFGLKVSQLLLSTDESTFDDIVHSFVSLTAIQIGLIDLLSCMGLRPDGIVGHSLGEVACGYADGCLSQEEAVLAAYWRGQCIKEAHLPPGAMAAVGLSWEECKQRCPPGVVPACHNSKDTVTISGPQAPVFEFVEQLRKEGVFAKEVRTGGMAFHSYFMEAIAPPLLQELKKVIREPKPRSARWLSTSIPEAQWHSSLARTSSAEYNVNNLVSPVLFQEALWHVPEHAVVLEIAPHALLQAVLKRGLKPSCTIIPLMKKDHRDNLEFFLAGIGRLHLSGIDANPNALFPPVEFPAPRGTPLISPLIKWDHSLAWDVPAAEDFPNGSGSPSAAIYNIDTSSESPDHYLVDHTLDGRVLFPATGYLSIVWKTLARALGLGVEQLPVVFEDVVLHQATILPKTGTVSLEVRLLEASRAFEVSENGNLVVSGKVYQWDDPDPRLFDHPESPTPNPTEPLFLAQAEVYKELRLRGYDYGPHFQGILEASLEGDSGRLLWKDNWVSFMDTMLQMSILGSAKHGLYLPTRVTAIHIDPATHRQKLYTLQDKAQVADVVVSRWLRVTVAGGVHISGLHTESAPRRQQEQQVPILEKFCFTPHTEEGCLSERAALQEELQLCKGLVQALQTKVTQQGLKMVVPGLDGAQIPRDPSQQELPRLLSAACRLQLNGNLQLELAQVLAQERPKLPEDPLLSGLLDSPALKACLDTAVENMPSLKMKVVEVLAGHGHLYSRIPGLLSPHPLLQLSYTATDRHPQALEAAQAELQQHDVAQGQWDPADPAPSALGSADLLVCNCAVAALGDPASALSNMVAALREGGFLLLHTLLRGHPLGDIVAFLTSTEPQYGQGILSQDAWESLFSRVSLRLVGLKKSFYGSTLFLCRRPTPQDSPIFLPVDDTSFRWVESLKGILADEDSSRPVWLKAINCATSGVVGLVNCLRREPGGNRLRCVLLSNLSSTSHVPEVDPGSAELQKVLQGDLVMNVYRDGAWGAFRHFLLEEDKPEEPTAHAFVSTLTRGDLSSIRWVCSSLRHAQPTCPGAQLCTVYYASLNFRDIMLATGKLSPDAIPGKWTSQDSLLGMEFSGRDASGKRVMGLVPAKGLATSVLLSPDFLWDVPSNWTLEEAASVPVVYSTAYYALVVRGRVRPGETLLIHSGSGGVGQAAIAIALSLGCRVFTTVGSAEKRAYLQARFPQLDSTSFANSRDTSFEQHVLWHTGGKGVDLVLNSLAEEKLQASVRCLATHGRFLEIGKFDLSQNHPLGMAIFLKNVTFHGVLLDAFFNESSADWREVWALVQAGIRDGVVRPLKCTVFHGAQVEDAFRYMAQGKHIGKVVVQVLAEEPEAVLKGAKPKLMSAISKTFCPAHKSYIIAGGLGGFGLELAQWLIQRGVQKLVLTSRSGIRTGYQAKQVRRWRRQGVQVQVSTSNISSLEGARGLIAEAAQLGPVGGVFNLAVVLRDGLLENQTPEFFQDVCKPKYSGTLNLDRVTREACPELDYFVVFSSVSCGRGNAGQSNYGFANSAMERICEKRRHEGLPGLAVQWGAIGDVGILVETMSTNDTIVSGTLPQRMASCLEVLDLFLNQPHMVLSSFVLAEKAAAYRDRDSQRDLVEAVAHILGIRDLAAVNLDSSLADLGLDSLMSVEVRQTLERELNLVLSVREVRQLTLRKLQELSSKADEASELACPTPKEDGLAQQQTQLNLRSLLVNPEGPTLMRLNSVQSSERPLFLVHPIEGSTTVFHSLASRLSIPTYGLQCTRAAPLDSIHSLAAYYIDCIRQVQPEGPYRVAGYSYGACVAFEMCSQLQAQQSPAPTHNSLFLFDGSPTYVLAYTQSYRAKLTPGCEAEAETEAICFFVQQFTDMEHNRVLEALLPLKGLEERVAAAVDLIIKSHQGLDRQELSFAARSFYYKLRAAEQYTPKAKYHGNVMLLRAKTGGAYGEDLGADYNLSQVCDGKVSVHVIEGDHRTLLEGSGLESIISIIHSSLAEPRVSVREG", "test": "FAS thioesterase domain inhibitors, primary screen, biochemical, fluorescence intensity, uHTS (AID 602261);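 note: 0% = DMSO with enzyme and 100% = substrate without enzyme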", "details": "recombinant FAS-TE, OMFH fluorogenic substrate, fluorescence endpoint; at 15 µM; hits give high values"}
{"molecule": "COc1ccc(SCc2noc(C(=O)NCC3CCCO3)c2C(=O)O)cc1", "note": "(stereo not given)", "inhibition": "-6.7%"}
{"molecule": "Cc1cccc(N2CCC(NCc3c(C(=O)N4CCCCC4)nc4c(C)cccn34)CC2)c1", "inhibition": "-1.6%"}
{"molecule": "CC(=O)c1ccc(S(=O)(=O)N2CCC3(CC2)OCCO3)cc1", "inhibition": "-3.8%"}
{"molecule": "CCCOC(=O)c1ccc(N2C(=O)c3ccccc3C2=O)cc1", "inhibition": "-2.6%"}
{"molecule": "O=C(NCCCCc1ccccc1)C1CC(c2ccc([N+](=O)[O-])cc2)=NO1", "note": "(stereo not given)", "inhibition": "54.2% (active)"}
{"molecule": "COc1ccc(C2CC(c3ccccc3)=NN2C(=O)c2ccc(Cl)c([N+](=O)[O-])c2)cc1", "note": "(stereo not given)", "inhibition": "65.8% (active)"}
{"molecule": "COc1ccc2c(CC(=O)NNC(=O)c3ccccc3F)coc2c1", "inhibition": "-5%"}
{"molecule": "Cc1sc2nc(SCCO)n(-c3ccccc3)c(=O)c2c1C", "inhibition": "-4.5%"}
{"molecule": "CCN(C(=O)CSc1ncnc2c1cnn2-c1ccccc1)C1CCS(=O)(=O)C1", "note": "(stereo not given)", "inhibition": "57.4% (active)"}
{"molecule": "CCNc1c(NS(=O)(=O)c2ccc(C3CCCCC3)cc2)c(=O)oc2ccccc12", "inhibition": "5.3%"}
{"molecule": "Cc1ccc2cc3cc(C(=O)N4CCCCCC4)oc3nc2c1", "inhibition": "77.7% (active)"}
{"molecule": "CCCCN1C(=O)CCC(C(=O)O)C1c1ccc(OC)cc1", "note": "(stereo not given)", "inhibition": "-7.9%"}
{"molecule": "Nc1c(-c2cccc(Cl)c2)cnn1-c1cccc([N+](=O)[O-])c1", "inhibition": "51.8% (active)"}
{"molecule": "O=C(c1ccc(Oc2ccc(Cl)cc2)c([N+](=O)[O-])c1)N1CCCC1", "inhibition": "-19.7%"}
{"molecule": "Cc1cc(S(=O)(=O)N2CCOCC2)ccc1OCC(=O)N1CCOCC1", "inhibition": "-2.5%"}
{"molecule": "COc1cccc(NC(=O)CN(C)C(=O)c2ccccc2CCc2ccccc2)c1", "inhibition": "23.2%"}
{"molecule": "CC(C)Oc1ccc(CN2CCC2(C)C(=O)NCc2ccc(C(F)(F)F)cc2)cc1", "note": "(stereo not given)", "inhibition": "34.4%"}
{"molecule": "COc1ccc(NC(=O)CCn2ccnc2)c(OC)c1", "inhibition": "-2.6%"}
{"molecule": "COc1ccc(CNC(=O)CCCn2nc(C)c([N+](=O)[O-])c2C)cc1", "inhibition": "10.9%"}
{"molecule": "Cc1ccc(NC(=O)N2CCSc3ccccc32)cc1", "inhibition": "3.8%"}
{"molecule": "O=S(=O)(c1ccc(F)cc1)N1CC=C(c2ccccc2)CC1", "inhibition": "27.5%"}
{"molecule": "CCN1C(=O)[C@H]2[C@@H](c3ccc(C)cc3)N3C(=O)N(c4cccc(Br)c4)C(=O)[C@@]3(CC)[C@H]2C1=O", "inhibition": "-1.3%"}
{"molecule": "Cc1ccc(S(=O)(=O)N2CC(C)N(S(C)(=O)=O)C2)cc1", "note": "(stereo not given)", "inhibition": "-3.6%"}
{"molecule": "CC(C)Oc1ccc(CCc2n[nH]c(=S)n2Cc2ccccc2)cc1", "inhibition": "19.3%"}
{"molecule": "CCN(CCO)C(=S)Nc1cc(C(=O)OC)ccc1C(=O)OC", "inhibition": "-10.4%"}
{"molecule": "COc1ccc(Nc2ncc(F)c(N3CCOCC3)n2)cc1", "inhibition": "-0.3%"}
{"molecule": "O=C(NCCC1=CCCCC1)c1ccc(Cl)c([N+](=O)[O-])c1", "inhibition": "59.5% (active)"}
{"molecule": "Cc1ccc(CNC(=O)C2CC(c3ccccc3[N+](=O)[O-])=NO2)o1", "note": "(stereo not given)", "inhibition": "-5.1%"}
{"molecule": "CSc1ccccc1NC(=O)c1cnc2sc(C)cn2c1=O", "inhibition": "4.9%"}
{"molecule": "CCCCCCSc1ccc([C@@H]2[C@@H]3C(=O)N(CC)C(=O)[C@@H]3[C@]3(C(=O)OC)CCCCN23)cc1OC", "inhibition": "23.1%"}
{"molecule": "O=C(CN1CCCCC1)N1c2ccccc2Sc2ccc(C(F)(F)F)cc21", "inhibition": "11.9%"}
{"molecule": "Cc1c(Cl)c([N+](=O)[O-])nn1Cc1ccc(C(=O)N/N=C\\c2cc(Cl)ccc2O)o1", "inhibition": "36.1%"}
{"molecule": "CCC1CCC/C1=N\\NC(=O)c1ccc(Cl)cc1", "note": "(stereo not given)", "inhibition": "-4.6%"}
{"molecule": "O=C1c2ccccc2S(=O)(=O)c2cc(N3CCN(c4ccccn4)CC3)ccc21", "inhibition": "12.8%"}
{"molecule": "C[C@@]12C(=O)N(c3cccc(Br)c3)C(=O)N1[C@H](c1ccc(Cl)cc1)[C@@H]1C(=O)N(C3CCCCC3)C(=O)[C@@H]12", "inhibition": "93.7% (active)"}
{"molecule": "CCCc1cc(-c2nc(-c3ccc(C)cc3)cs2)ccn1", "inhibition": "56.3% (active)"}
{"molecule": "CCC(C)N(C(=O)CSc1ncnc2c1cnn2-c1ccccc1)C1CCS(=O)(=O)C1", "note": "(stereo not given)", "inhibition": "22.1%"}
{"molecule": "O=C(c1[nH]ncc1-c1ccc(Cl)cc1)C1CO1", "note": "(stereo not given)", "inhibition": "-22%"}
{"molecule": "Nc1ccc(N=Nc2ccccc2Cl)c(N)n1", "inhibition": "12%"}
{"molecule": "CCOC(=O)CSC1=N/C(=C/c2ccc(-n3cncn3)cc2)C(=O)N1C(C)=O", "inhibition": "-6.6%"}
{"molecule": "CCCN1Cc2cccc(C(=O)Nc3ccc(S(=O)(=O)N4CCCCCC4)cc3)c2C1=O", "inhibition": "54.7% (active)"}
{"molecule": "Cc1cccc(C(=O)N2CCN(S(=O)(=O)N3CCCCC3)CC2)c1", "inhibition": "-2.1%"}
{"molecule": "COC(=O)c1c(NC(=O)CN2CCN(S(=O)(=O)c3ccccc3[N+](=O)[O-])CC2)sc2c1CCC(C)C2", "note": "(stereo not given)", "inhibition": "38.1%"}
{"molecule": "Cc1ccc(NC(=O)/C(=C\\c2ccccc2)NC(=O)c2ccco2)cc1", "inhibition": "0%"}
{"molecule": "COc1ccc([C@@H]2[C@@H]3C(=O)N(C(C)(C)C)C(=O)[C@@H]3[C@]3(Cc4ccccc4)C(=O)N(c4cccc(Br)c4)C(=O)N23)cc1", "inhibition": "89.7% (active)"}
{"molecule": "O=C1OCCN1C(=O)[C@H]1[C@H](c2ccc(Cl)cc2)C(c2cccc(Cl)c2)=NN1c1ccc(Br)cc1", "inhibition": "67.3% (active)"}
{"molecule": "Cc1ccc(N2C(=O)S/C(=C/c3cn(C)c4ccccc34)C2=O)cc1", "inhibition": "28.7%"}
{"molecule": "CC(=O)Nc1ccc(N2C(=O)C3C4CC(=O)C(c5ccccc54)C3C2=O)cc1", "note": "(stereo not given)", "inhibition": "-10%"}
{"molecule": "COC(=O)[C@@H](NC(=O)NCc1cccc(OC)c1)C(C)C", "inhibition": "-7.7%"}
{"molecule": "O=C(CCNS(=O)(=O)c1cccs1)N1CCN(c2ccc(F)cc2)CC1", "inhibition": "-4.4%"}
{"molecule": "CC1=C(C(=O)OCC2CCCCC2)C(c2ccc(F)cc2)NC(=O)N1", "note": "(stereo not given)", "inhibition": "17.2%"}
{"molecule": "CCN(CC)S(=O)(=O)c1ccc2[nH]c(=O)cc(C(=O)N(C)C3CCS(=O)(=O)C3)c2c1", "note": "(stereo not given)", "inhibition": "0%"}
{"molecule": "CC(=O)c1sc(N)nc1C", "inhibition": "-11.2% and -7.8%"}
{"molecule": "COCCCNC(=O)CNC(=O)c1nn(-c2ccc(OC)cc2)c(=O)c2ccccc12", "inhibition": "-6.6%"}
{"molecule": "Cc1noc(C)c1NC(=O)Nc1ccc2c(c1)C(=O)N([C@H](C)CO)C[C@H](C)[C@@H](CN(C)C(=O)Nc1ccccc1)O2", "inhibition": "-5.3%"}
{"molecule": "COc1ccc(-c2cc(NC=O)c3ncc(-c4ccccc4)n3c2)cc1OC", "inhibition": "28.3%"}
{"molecule": "Cc1ccc(N2C(=O)C3C(c4ccccc4)(C2=O)C3(c2ccccc2)c2ccccc2)cc1", "note": "(stereo not given)", "inhibition": "80.8% (active)"}
{"molecule": "COc1ccc(CN2[C@@H](CC(=O)O)c3cc(F)ccc3S2(=O)=O)cc1", "inhibition": "-9.9%"}
{"molecule": "O=S(=O)(NCCCCCCNS(=O)(=O)c1c(F)cccc1F)c1ccc2c(c1)OCCO2", "inhibition": "3.8%"}
{"molecule": "C=CCSc1nsc(NC(=O)Nc2cccc(C(C)=O)c2)n1", "inhibition": "3.9%"}
